Measurements published in PubChem BioAssay (Tox21).
Several values for one entry are separate records, joined by “and”; a condition that tells them apart may be missing. Equal values may be shown once. Results filed as inconclusive are left out. A call without a number means that no potency is given here. Some structures have more than one record in an assay (separate samples or runs), and their calls can disagree. Activity calls are given as the source filed them. Unless noted, calls follow the shape of the full dose curve.

Experiments:
[1] = Nuclear factor erythroid 2-related factor 2/antioxidant responsive element (Nrf2/ARE) small molecule agonists: luciferase reporter gene qHTS assay in human keratinocytes (AID 1919969); also: nearly all actives have a fitted effect of over 35% in size; also: potency is read from the fitted curve at half-maximal effect
[2] = target: Gonadotropin-releasing hormone receptor (Homo sapiens) (UniProt P30968); assay: Human gonadotropin-releasing hormone receptor (GnRHR) small molecule agonists, calcium flux assay in GnRHR-HEK293 cells (AID 1920063); also: nearly all actives have a fitted effect of over 35% in size
Chain of Gonadotropin-releasing hormone receptor (Homo sapiens) (P30968 whole entry, looked up): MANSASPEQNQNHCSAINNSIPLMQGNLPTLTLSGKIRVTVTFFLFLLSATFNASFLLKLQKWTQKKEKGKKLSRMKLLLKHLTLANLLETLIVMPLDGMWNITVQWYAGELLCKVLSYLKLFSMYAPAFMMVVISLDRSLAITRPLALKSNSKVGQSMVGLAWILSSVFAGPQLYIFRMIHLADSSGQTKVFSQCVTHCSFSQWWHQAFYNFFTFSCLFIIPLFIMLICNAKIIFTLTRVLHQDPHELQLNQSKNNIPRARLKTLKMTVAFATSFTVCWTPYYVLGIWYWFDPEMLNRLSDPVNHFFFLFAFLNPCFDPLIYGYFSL
How it was run: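 Agonist mode: compounds at 15 concentrations, in triplicate, went onto calcium dye-loaded GnRHR-HEK293 cells. Intracellular calcium was then followed as 480/540 nm fluorescence at 1 s intervals over 3 min.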

[3] = target: KiSS-1 receptor (Homo sapiens) (UniProt Q969F8); assay: Human kisspeptin (KISS1R) small molecule agonists, calcium flux assay in KISS1R-HEK293 cells (AID 1920064; active = well fitted activation curve with a large enough effect in the repeat runs)
Chain of KiSS-1 receptor (Homo sapiens) (Q969F8 whole entry, looked up): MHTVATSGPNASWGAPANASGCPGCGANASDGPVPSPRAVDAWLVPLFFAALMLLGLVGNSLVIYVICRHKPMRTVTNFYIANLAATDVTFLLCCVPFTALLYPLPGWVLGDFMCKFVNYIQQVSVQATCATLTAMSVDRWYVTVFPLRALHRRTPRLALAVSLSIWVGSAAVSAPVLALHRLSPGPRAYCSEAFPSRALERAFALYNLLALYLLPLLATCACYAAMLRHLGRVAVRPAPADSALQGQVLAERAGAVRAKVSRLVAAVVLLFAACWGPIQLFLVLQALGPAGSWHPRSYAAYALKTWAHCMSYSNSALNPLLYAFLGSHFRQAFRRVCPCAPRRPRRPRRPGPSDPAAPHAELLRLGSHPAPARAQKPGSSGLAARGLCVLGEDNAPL
How it was run: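 Agonist mode: intracellular calcium rise tracked at 1 s intervals over 3 min (480/540 nm) immediately after compound addition to dye-loaded KISS1R-HEK293 stable cells. Each compound tested at 15 concentrations in triplicate.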

[4] = G protein-coupled receptor (GPCR) small molecule agonists, calcium flux assay: HEK293 wild type cell line counter screen (AID 1920065)
How it was run: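 Calcium flux counter screen: compound added in agonist mode at 15 concentrations in triplicate to dye-loaded parental HEK293 cells. Fluorescence (480/540) read kinetically for 3 min; ATP served as positive control.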

[5] = p53 small molecule agonists, cell-based qHTS assay with human liver microsomes: qHTS cell viability counter screen (AID 1963579); also: nearly all actives have a fitted effect of over 45% in size; also: potency is read from the fitted curve at half-maximal effect
How it was run: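 p53RE-bla cells, 4,000/well, dosed 5 hours after plating, with human liver microsomes (0.5 mg/mL final) plus NADPH (0.5 mg/mL final), 16 hours at 37 C. Viability read as CellTiter-Glo luminescence after 30 min at room temperature.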

[6] = p53 small molecule agonists, cell-based qHTS assay with rat liver microsomes: qHTS cell viability counter screen (AID 1963580); also: nearly all actives have a fitted effect of over 45% in size; also: potency is read from the fitted curve at half-maximal effect
How it was run: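 Cytotoxicity counter screen: intracellular ATP measured by CellTiter-Glo luminescence in the same wells as the beta-lactamase reporter read, on HCT-116 p53RE-bla cells exposed 16 h at 37 C to compounds with rat liver microsomes and NADPH, each 0.5 mg/mL final.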

[7] = p53 small molecule agonists, cell-based qHTS assay: qHTS cell viability counter screen (AID 1963581); also: nearly all actives have a fitted effect of over 45% in size
How it was run: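 Counter screen read by CellTiter-Glo luminescence (ATP content, 30 min at room temperature), run in the same wells as the beta-lactamase reporter read. HCT-116 p53RE-bla cells saw compounds for 16 h at 37 C.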

[8] = p53 small molecule agonists, cell-based qHTS assay (AID 1963582; active = well fitted activation curve with a large enough effect in the signal ratio in the repeat runs, not every such curve was filed as active; the % refers to the signal ratio)
How it was run: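 Read-out is beta-lactamase FRET fluorescence after 2 h at room temperature with LiveBLAzer B/G substrate. p53 response element-bla cells were treated 16 h at 37 C with compounds in DMSO, added 5 h after seeding.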

[9] = target: 5-hydroxytryptamine receptor 2A (Homo sapiens) (UniProt P28223); assay: 5-hydroxytryptamine receptor 2A (HTR2A) small molecule antagonists, cell-based qHTS assay (AID 1963586); also: nearly all actives have a fitted effect of over 45% in size; also: potency is read from the fitted curve at half-maximal effect
Chain of 5-hydroxytryptamine receptor 2A (Homo sapiens) (P28223 whole entry, looked up): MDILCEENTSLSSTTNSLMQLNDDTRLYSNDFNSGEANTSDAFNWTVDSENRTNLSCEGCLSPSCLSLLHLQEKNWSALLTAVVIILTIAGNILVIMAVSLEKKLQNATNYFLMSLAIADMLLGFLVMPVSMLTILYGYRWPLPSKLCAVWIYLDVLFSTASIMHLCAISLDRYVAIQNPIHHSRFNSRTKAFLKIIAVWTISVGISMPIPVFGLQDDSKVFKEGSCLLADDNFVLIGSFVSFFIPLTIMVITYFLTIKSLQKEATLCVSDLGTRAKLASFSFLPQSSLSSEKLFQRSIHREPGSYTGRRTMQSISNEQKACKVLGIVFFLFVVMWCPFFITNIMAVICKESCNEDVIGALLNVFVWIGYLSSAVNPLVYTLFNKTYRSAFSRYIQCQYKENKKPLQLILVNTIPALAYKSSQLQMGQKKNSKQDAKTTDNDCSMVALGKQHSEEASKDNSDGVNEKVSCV
How it was run: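 CHO cells stably expressing human HTR2A were plated for 18 h at 37 C, then loaded with calcium dye for 1 h. Compounds were preincubated 5 min at room temperature before DOI (4 nM solution) was added. Kinetic fluorescence was read for 3 min.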

[10] = target: Muscarinic acetylcholine receptor M1 (Homo sapiens) (UniProt P11229); assay: Cholinergic receptor muscarinic 1 (CHRM1) small molecule antagonists, cell-based qHTS assay (AID 1963588); also: nearly all actives have a fitted effect of over 40% in size
Chain of Muscarinic acetylcholine receptor M1 (Homo sapiens) (P11229 whole entry, looked up): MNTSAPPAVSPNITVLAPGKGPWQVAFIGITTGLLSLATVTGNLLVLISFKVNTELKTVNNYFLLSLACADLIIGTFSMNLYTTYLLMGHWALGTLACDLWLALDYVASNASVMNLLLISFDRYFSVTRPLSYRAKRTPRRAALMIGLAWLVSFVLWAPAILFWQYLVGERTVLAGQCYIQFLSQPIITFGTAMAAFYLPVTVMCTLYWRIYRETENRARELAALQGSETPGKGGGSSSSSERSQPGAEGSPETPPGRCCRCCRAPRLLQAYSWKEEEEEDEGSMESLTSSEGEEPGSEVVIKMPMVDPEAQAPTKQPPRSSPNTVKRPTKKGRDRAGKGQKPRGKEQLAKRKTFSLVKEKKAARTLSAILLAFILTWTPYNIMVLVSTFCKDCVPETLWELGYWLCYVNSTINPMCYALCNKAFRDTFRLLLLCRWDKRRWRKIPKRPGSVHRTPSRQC
How it was run: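 Compounds were tested at 15 concentrations in three independent runs. Dye-loaded CHRM1-CHO cells were exposed 5 min at room temperature before stimulation by acetylcholine added at 50nM. Intracellular calcium was read kinetically on FDSS for 3 min.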

[11] = target: Muscarinic acetylcholine receptor M1 (Homo sapiens) (UniProt P11229); assay: Cholinergic receptor muscarinic 1 (CHRM1) small molecule agonists, cell-based qHTS assay (AID 1963589); also: nearly all actives have a fitted effect of over 35% in size
How it was run: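 Agonist-mode calcium-flux screen: compounds at 15 concentrations, three independent runs, were pin-transferred onto dye-loaded human CHRM1-CHO cells. Fluorescence was then recorded kinetically every second over minutes.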

[12] = cAMP Responsive Elements (CRE) small molecule agonists, cell-based qHTS assay (AID 1963590)
How it was run: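 Agonist mode: compound added to CRE-bla HEK 293T cells (2,000/well, 18 h after plating) for 3 h at 37 C/5% CO2. Reporter activity detected via FRET beta-lactamase substrate, 2 h room-temperature loading.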

[13] = cAMP Responsive Elements (CRE) small molecule antagonists, cell-based qHTS assay (AID 1963591; active = well fitted inhibition curve with a large enough effect in the signal ratio in the repeat runs, not every such curve was filed as active; the % refers to the signal ratio)
How it was run: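 Antagonist mode: compounds are added alongside the adenylyl cyclase activator NKH477 (0.25 uM final) to CRE-bla HEK293T cells for 3 h. LiveBLAzer FRET substrate, 2 h at room temperature, reports bla expression.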

[14] = target: D(2) dopamine receptor (Homo sapiens) (UniProt P14416); assay: Dopamine D2 receptor (DRD2) small molecule agonists, cell-based qHTS assay (AID 1963594); also: nearly all actives have a fitted effect of over 35% in size
Chain of D(2) dopamine receptor (Homo sapiens) (P14416 whole entry, looked up): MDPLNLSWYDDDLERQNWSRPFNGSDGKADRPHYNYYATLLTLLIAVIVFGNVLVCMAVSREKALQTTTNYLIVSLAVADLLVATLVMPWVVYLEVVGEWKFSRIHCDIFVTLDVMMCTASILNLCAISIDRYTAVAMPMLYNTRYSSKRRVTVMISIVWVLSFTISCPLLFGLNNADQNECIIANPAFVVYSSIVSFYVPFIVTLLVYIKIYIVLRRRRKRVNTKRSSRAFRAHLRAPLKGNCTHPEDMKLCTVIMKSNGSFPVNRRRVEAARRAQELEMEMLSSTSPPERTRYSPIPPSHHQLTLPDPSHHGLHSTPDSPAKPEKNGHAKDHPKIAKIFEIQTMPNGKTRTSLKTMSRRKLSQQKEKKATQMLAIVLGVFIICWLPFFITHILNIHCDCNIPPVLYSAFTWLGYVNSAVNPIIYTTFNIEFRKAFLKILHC
How it was run: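 HEK293 cells stably expressing human DRD2, pre-treated with PDE inhibitor Ro20-1724 (0.1 mM final) and compound 10 min at room temperature, then stimulated with NKH477 (200nM […]) for 30 min. cAMP read by HTRF (665/620 nm).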

[15] = target: D(2) dopamine receptor (Homo sapiens) (UniProt P14416); assay: Dopamine D2 receptor (DRD2) small molecule antagonists, cell-based qHTS assay (AID 1963595; active = well fitted inhibition curve with a large enough effect in the signal ratio in the repeat runs, with a control signal flat; the % refers to the signal ratio)
How it was run: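 Human DRD2 antagonist qHTS measuring cAMP by HTRF. The cells are exposed to compound for 10 min, then to NKH477 (200 nM) and quinpirole (12 nM) for 30 min at RT, with Ro20-1724 (0.1 mM) present throughout.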

[16] = target: 5-hydroxytryptamine receptor 2A (Homo sapiens) (UniProt P28223); assay: 5-hydroxytryptamine receptor 2A (HTR2A) small molecule agonists, cell-based qHTS assay (AID 1963587); also: nearly all actives have a fitted effect of over 30% in size; also: potency is read from the fitted curve at half-maximal effect
How it was run: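 CHO cells stably expressing human HTR2A, plated 18 h, loaded with calcium dye 1 h at 37 C. Agonist mode: compounds added and intracellular calcium fluorescence recorded kinetically for 2 min at 1 sec intervals.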

[17] = target: Beta-2 adrenergic receptor (Homo sapiens) (UniProt P07550); assay: Adrenergic beta2 receptor (ADRB2) small molecule antagonists, cell-based qHTS assay (AID 1963592); also: series mostly up to about 92 µM; nearly all actives have a fitted effect of over 50% in size
Chain of Beta-2 adrenergic receptor (Homo sapiens) (P07550 whole entry, looked up): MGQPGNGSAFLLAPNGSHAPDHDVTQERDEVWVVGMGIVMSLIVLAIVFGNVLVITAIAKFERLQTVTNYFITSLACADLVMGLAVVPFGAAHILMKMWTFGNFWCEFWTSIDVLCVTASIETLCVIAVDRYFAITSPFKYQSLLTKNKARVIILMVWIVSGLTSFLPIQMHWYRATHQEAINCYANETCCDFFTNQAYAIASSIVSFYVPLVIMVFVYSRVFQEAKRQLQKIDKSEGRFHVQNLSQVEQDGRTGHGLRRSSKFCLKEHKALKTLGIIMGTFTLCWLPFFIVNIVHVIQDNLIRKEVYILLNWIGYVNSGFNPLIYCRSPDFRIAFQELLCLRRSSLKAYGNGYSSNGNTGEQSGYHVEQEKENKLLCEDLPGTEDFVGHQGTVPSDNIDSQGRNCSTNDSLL
How it was run: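 Assay format: CHO-ADRB2 cells, 18-20hr seeding at 37C/5% CO2, then compound plus 1nM isoproterenol agonist mix for 0.5hr RT. Homogeneous time-resolved fluorescence cAMP detection after 1hr, expressed as 665/615 nm ratio.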

[18] = target: Beta-2 adrenergic receptor (Homo sapiens) (UniProt P07550); assay: Adrenergic beta2 receptor (ADRB2) small molecule agonists, cell-based qHTS assay (AID 1963593);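 also: CHO cells stably overexpressing human ADRB2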
How it was run: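 CHO cells stably over-expressing ADRB2 were plated overnight at 37C, then dosed with compounds plus a stimulation mix containing 100uM IBMX and 25uM Ro-20-1724 for 0.5hr at room temperature. cAMP was measured by HTRF competition, 1hr.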

[19] = p53 small molecule agonists, cell-based qHTS assay with rat liver microsomes (AID 1963578)
How it was run: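 p53RE-bla cells, 4,000/well, pre-incubated 5 h, then given compounds plus rat liver microsomes (0.5 mg/mL final) and NADPH (0.5 mg/mL final). Incubation 16 h at 37 C; beta-lactamase reporter read by LiveBLAzer fluorescence after 2 h at room temperature.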

[20] = p53 small molecule agonists, cell-based qHTS assay with human liver microsomes (AID 1963577)
How it was run: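 p53RE-bla cells, 4,000/well, compound added after 5 h, with human liver microsomes 0.5 mg/mL and NADPH 0.5 mg/mL final; 16 h at 37 C, then LiveBLAzer 2 h RT, fluorescence.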

Row | SMILES | Potency [1] | Potency [2] | Potency [3] | Potency [4] | Potency [5] | Potency [6] | Potency [7] | Potency [8] | Potency [9] | Potency [10] | Potency [11] | Potency [12] | Potency [13] | Potency [14] | Potency [15] | Potency [16] | Potency [17] | Potency [18] | Potency [19] | Potency [20]
1 | Cl/C=C/CCl | inactive | inactive | inactive | inactive | inactive | inactive | inactive | inactive | inactive | inactive | inactive | inactive | inactive | inactive | inactive |  |  |  |  | 
2 | CCCCCCCCCCCCCCCCCC(=O)O | 48.2 µM (active) and inactive | inactive | inactive | inactive | inactive | inactive | inactive |  | inactive | inactive |  | inactive | inactive | inactive | inactive | inactive | inactive | inactive |  | 
3 | CNC(=O)O/N=C/C(C)(C)S(C)(=O)=O | inactive | inactive |  | inactive | inactive | inactive | inactive | inactive | inactive |  | inactive | inactive | inactive | inactive | inactive | inactive | inactive | inactive |  | 
4 | CCC(C)(C)c1ccc(O)cc1 | inactive | inactive | inactive | inactive | inactive |  | inactive | inactive | 37.9 µM (active) and inactive | inactive | inactive |  |  | inactive | inactive | 55.5 µM (active) and inactive | inactive | inactive | inactive | 
5 | CCc1cc(C)cc(CC)c1-c1c(OC(=O)C(C)(C)C)n2n(c1=O)CCOCC2 | inactive | inactive | inactive |  | inactive | inactive | inactive | inactive | inactive | inactive | inactive | inactive | inactive | inactive | inactive | inactive | inactive |  | inactive | inactive
6 | Cc1ccccc1[N+](=O)[O-] | inactive | inactive | inactive | inactive | inactive | inactive | inactive | inactive | inactive | inactive | inactive | inactive |  | inactive |  | inactive | inactive | inactive |  | inactive
7 | CCCCCCCCCCn1cc[n+](C)c1 | inactive | inactive | inactive | inactive | 46.2 µM (active) and inactive | 36.7 µM (active) and inactive | inactive |  | inactive |  | inactive |  |  | inactive | inactive | inactive | inactive | inactive |  | inactive
8 | CC(C)COC(=O)c1ccccc1C(=O)OCC(C)C | inactive | inactive | inactive | inactive | inactive | inactive | inactive |  | inactive | inactive |  | inactive | inactive | inactive | inactive | 5.5 µM (active) and inactive | inactive | inactive |  | 
9 | CCC(C)C(C)(COC(N)=O)COC(N)=O (centres undefined) | inactive | inactive | inactive | inactive | inactive | inactive | inactive | inactive |  | inactive | inactive | inactive | inactive | inactive | inactive | inactive | inactive |  | inactive | 
10 | Oc1cccc2cccnc12 |  | inactive | inactive | inactive | inactive and 971 nM (active) and 913 nM (active) |  | inactive |  |  |  |  | inactive | inactive | inactive | inactive |  | inactive | inactive |  | 
11 | CC1CC(=O)O1 (centres undefined) | inactive | inactive | inactive |  | inactive | inactive | inactive |  | inactive | inactive | inactive | inactive |  | inactive | inactive | inactive | inactive | inactive |  | 
12 | CCCCC1C(=O)NC(=O)N(C2CCCCC2)C1=O (centres undefined) | inactive | inactive | inactive | inactive | inactive | inactive |  | inactive | inactive | inactive | inactive |  | inactive | inactive | inactive | inactive | inactive | inactive |  | inactive
